The values below come from PubChem BioAssay.

Assay [1] in a line: binders of probe aFSTL3 on microarray, primary screen, stem cell growth factor project, biochemical, small-molecule microarray, fluorescence 635/667 (AID 1064).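 Also: measures binding of the biotinylated anti-FSTL3 antibody to printed compounds.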 Particulars: higher = more signal.
Assay [2] in a line: binders from COS7 lysate, DM2A8 probe, primary screen, torsin A project, cell lysate, small-molecule microarray, fluorescence 635/667 (AID 1065). Particulars: higher = more signal, COS7 lysate expressing mutant human TOR1A.
Assay [3] can be described thus: binders of probe aFGF2 on microarray, primary screen, stem cell growth factor project, biochemical, small-molecule microarray, fluorescence 635/667 (AID 1067).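 Also: measures binding of biotinylated aFGF2 protein to printed compounds on slides; z-score merges feature fluorescence and signal-to-noise across triplicate slides.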 Particulars: higher = more signal.
Assay [4] in a line: binders of probe aFGF10 on microarray, primary screen, stem cell growth factor project, biochemical, small-molecule microarray, fluorescence 635/667 (AID 1071).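 Also: score merges 667 nm spot intensity and signal to noise from triplicate slides.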 Particulars: higher = more signal.
The target in assay [5] is Neurogenic locus notch homolog protein 2 (Homo sapiens) (UniProt Q04721). The experiment in a line: Notch2 binders on small-molecule microarrays, primary screen, biochemical, small-molecule microarray, 635 nm fluorescence, stem cell growth factors (AID 1073). Particulars: Notch2 binding, higher = more signal.
Sequence of Neurogenic locus notch homolog protein 2 (Homo sapiens) (Q04721 whole entry, looked up, canonical isoform): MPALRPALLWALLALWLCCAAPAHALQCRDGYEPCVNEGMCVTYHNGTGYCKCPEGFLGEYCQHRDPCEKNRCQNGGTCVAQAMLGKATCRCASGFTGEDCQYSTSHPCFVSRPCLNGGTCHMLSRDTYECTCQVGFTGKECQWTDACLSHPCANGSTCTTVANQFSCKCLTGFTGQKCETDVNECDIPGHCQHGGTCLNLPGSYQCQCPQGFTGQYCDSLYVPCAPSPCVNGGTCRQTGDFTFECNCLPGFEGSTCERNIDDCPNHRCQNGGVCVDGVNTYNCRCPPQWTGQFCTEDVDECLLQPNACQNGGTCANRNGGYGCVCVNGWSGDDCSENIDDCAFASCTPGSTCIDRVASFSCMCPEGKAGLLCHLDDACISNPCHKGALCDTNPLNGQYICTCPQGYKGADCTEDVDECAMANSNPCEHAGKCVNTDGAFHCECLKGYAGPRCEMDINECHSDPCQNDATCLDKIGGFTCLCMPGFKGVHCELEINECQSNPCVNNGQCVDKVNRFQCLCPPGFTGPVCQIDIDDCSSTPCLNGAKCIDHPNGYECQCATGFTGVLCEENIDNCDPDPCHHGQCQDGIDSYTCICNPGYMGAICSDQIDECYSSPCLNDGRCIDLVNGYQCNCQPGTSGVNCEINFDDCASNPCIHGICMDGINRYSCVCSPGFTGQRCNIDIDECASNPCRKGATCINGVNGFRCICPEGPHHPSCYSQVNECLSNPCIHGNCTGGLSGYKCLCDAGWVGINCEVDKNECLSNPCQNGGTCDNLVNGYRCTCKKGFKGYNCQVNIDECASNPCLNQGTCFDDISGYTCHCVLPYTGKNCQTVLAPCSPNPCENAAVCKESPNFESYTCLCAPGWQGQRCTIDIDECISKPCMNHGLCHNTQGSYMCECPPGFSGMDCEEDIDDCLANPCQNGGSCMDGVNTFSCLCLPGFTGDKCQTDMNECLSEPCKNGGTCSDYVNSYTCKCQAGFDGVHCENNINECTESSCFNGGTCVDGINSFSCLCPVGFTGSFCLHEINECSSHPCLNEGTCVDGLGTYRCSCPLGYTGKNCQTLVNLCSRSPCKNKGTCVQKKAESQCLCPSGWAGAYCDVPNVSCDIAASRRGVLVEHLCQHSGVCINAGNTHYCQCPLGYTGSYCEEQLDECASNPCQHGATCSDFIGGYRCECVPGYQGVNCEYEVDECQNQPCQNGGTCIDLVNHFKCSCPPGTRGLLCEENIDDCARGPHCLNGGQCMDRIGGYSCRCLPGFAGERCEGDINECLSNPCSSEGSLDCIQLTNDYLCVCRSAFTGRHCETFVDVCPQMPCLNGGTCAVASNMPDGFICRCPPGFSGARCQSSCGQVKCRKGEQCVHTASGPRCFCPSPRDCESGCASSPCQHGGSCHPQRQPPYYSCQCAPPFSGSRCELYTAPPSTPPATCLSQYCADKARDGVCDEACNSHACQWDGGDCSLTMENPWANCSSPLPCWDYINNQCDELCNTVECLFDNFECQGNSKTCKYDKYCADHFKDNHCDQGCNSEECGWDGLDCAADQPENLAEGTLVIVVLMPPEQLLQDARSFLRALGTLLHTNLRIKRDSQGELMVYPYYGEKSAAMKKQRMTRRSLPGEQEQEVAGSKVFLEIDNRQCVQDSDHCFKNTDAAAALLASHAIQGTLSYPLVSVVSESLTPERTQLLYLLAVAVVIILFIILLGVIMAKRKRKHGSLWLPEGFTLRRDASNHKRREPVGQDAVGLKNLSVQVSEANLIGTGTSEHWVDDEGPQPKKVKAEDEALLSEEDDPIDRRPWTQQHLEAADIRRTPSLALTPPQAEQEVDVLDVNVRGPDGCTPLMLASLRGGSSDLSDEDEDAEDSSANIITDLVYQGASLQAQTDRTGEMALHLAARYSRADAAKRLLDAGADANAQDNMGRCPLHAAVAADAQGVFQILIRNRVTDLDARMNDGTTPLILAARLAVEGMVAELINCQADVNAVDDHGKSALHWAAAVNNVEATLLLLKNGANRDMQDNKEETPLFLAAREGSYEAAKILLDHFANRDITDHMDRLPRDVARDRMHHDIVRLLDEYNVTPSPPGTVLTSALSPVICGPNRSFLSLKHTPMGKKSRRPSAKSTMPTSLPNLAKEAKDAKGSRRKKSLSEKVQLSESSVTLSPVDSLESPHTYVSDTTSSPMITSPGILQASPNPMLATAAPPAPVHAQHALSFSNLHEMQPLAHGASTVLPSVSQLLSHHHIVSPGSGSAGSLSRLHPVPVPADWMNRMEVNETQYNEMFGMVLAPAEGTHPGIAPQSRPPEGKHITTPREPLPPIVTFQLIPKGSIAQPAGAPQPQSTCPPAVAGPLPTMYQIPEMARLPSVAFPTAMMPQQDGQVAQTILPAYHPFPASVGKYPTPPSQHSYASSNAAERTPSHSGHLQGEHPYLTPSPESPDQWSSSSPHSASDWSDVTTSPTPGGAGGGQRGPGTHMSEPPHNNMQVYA
Assay [6] has as its target Pro-neuregulin-1, membrane-bound isoform (Homo sapiens) (UniProt Q02297). The experiment in a line: NRG1 binders on small-molecule microarrays, primary screen, psychiatric disease protein project, biochemical, small-molecule microarray, fluorescence 635/667 (AID 1075).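 Also: score combines 667 nm spot fluorescence with signal to noise.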 Particulars: NRG1 binding, 635 nm fluorescence, higher = more signal.
In assay [7] the test system is Neuregulin-1 EGF-like domain. The experiment in a line: binders of neuregulin-1 EGF-like domain, primary screen, biochemical, small-molecule microarray, 635 nm fluorescence (AID 1081).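 Also: binding of the protein to compounds printed on small-molecule microarray slides.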 Particulars: small-molecule microarray binding, higher = more signal.
A short description of assay [8]: FRG1 promoter luciferase signal modulators, primary screen, FRG1 inhibition for FSHD, cell-based, C2C12 myotubes, firefly/Renilla luciferase, luminescence (AID 1084). Particulars: higher = more signal, called active from +8 up or from −8 down.
The nature of assay [9]: binders of probe aFST on microarray, primary screen, stem cell growth factor project, biochemical, small-molecule microarray, fluorescence 635/667 (AID 1086).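 Also: score merges 667 nm fluorescence with signal-to-noise of each printed compound spot.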 Particulars: higher = more signal.
Assay [10] in a line: binders of probe aHhip on microarray, primary screen, stem cell growth factor project, biochemical, small-molecule microarray, fluorescence 635/667 (AID 1087).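 Also: score merges spot fluorescence at 667nm with spot signal to noise ratio.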 Particulars: higher = more signal.
The test system of assay [11] is PRMT1 (protein arginine N-methyltransferase 1). The experiment in a line: PRMT1 binders on small-molecule microarrays, primary screen, biochemical, small-molecule microarray, 635 nm fluorescence (AID 1088).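 Also: binding of Prmt1 protein to compounds spotted on small-molecule microarray slides.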 Particulars: small-molecule microarray binding, higher = more signal.
The nature of assay [12]: yeast growth modulation, basal conditions, primary screen, YJM789 clinical isolate, OD600, 24 h (AID 1089).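 Also: growth of clinical yeast isolate S. cerevisiae YJM 789 seeded 1000 cells per well; test concentration not given here.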 The note with it: S. cerevisiae YJM789 growth, higher = more signal, called active from +8 up or from −8 down.
Assay [13] in a line: fission yeast growth modulation, primary screen, strain 972, OD600, 24 h, no modulator (AID 1090).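 Also: basal condition with compound alone and no growth modifier present; test concentration not given here.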 The note with it: S. pombe 972 growth, higher = more signal, called active from +8 up or from −8 down.
Assay [14] in a line: S. cerevisiae growth modulation with rapamycin, primary screen, strain BY4716, OD600, 96 h (AID 1091). Also: test concentration not given here. Particulars: higher = more signal, called active from +8 up or from −8 down.
Assay [15] addresses Torsin-1A-interacting protein 2 (Homo sapiens) (UniProt Q8NFQ8). The experiment in a line: LULL1 binders on small-molecule microarray, primary screen, cell lysate, human LULL1 lysate, 635/667 nm fluorescence (AID 1092).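 Also: probe is lysate of COS7 cells overexpressing human LULL1; score merges per-feature 667 nm fluorescence with signal-to-noise.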 The note with it: hLULL1 lysate binding, 635 nm fluorescence, higher = more signal.
The nature of assay [16]: E. coli growth modulation, two-sided OD650, primary screen, E. coli filamentation project, strain DRC41, 24 h (AID 1093).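 Also: MC1000 strain lacking acrAB efflux and sulA so SOS filamentation is blocked; test concentration not given here.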 Particulars: OD650, 24 h, higher = more signal, called active from +8 up or from −8 down.
Assay [17] is described as follows: small-molecule microarray binders of probe aLefty2, primary screen, biochemical, biotinylated probe, 635/667 nm fluorescence (AID 1094).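 Also: score merges spot fluorescence near 667 nm with spot signal-to-noise ratio.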 The note with it: higher = more signal.
Assay [18] relates to Noggin (protein binding on small-molecule microarray). The experiment in a line: Noggin binders on small-molecule microarray, primary screen, biochemical, 635/667 nm fluorescence (AID 1095).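 Also: score merges 667 nm feature fluorescence with signal to noise over triplicate slides.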 Particulars: 635 nm fluorescence, higher = more signal.
Assay [19] has as its target Neurogenic locus notch homolog protein 3 (Homo sapiens) (UniProt Q9UM47). Kind of assay: NOTCH3 binders on small-molecule microarray, primary screen, biochemical, 635/667 nm fluorescence (AID 1096). The note with it: NOTCH3 binding, 635 nm fluorescence, higher = more signal.
The nature of assay [20]: small-molecule microarray binders of probe aEGFR, primary screen, biochemical, biotinylated probe, 635/667 nm fluorescence (AID 1097).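 Also: probe is a biotinylated anti-EGFR antibody binding compounds printed on slides; score combines fluorescence near 667 nm and signal to noise of each spot.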 The note with it: higher = more signal.

Each structure is given as a SMILES string. Calls of active or inactive are those of the source.

Sequence of Neurogenic locus notch homolog protein 3 (Homo sapiens) (Q9UM47 whole entry, looked up): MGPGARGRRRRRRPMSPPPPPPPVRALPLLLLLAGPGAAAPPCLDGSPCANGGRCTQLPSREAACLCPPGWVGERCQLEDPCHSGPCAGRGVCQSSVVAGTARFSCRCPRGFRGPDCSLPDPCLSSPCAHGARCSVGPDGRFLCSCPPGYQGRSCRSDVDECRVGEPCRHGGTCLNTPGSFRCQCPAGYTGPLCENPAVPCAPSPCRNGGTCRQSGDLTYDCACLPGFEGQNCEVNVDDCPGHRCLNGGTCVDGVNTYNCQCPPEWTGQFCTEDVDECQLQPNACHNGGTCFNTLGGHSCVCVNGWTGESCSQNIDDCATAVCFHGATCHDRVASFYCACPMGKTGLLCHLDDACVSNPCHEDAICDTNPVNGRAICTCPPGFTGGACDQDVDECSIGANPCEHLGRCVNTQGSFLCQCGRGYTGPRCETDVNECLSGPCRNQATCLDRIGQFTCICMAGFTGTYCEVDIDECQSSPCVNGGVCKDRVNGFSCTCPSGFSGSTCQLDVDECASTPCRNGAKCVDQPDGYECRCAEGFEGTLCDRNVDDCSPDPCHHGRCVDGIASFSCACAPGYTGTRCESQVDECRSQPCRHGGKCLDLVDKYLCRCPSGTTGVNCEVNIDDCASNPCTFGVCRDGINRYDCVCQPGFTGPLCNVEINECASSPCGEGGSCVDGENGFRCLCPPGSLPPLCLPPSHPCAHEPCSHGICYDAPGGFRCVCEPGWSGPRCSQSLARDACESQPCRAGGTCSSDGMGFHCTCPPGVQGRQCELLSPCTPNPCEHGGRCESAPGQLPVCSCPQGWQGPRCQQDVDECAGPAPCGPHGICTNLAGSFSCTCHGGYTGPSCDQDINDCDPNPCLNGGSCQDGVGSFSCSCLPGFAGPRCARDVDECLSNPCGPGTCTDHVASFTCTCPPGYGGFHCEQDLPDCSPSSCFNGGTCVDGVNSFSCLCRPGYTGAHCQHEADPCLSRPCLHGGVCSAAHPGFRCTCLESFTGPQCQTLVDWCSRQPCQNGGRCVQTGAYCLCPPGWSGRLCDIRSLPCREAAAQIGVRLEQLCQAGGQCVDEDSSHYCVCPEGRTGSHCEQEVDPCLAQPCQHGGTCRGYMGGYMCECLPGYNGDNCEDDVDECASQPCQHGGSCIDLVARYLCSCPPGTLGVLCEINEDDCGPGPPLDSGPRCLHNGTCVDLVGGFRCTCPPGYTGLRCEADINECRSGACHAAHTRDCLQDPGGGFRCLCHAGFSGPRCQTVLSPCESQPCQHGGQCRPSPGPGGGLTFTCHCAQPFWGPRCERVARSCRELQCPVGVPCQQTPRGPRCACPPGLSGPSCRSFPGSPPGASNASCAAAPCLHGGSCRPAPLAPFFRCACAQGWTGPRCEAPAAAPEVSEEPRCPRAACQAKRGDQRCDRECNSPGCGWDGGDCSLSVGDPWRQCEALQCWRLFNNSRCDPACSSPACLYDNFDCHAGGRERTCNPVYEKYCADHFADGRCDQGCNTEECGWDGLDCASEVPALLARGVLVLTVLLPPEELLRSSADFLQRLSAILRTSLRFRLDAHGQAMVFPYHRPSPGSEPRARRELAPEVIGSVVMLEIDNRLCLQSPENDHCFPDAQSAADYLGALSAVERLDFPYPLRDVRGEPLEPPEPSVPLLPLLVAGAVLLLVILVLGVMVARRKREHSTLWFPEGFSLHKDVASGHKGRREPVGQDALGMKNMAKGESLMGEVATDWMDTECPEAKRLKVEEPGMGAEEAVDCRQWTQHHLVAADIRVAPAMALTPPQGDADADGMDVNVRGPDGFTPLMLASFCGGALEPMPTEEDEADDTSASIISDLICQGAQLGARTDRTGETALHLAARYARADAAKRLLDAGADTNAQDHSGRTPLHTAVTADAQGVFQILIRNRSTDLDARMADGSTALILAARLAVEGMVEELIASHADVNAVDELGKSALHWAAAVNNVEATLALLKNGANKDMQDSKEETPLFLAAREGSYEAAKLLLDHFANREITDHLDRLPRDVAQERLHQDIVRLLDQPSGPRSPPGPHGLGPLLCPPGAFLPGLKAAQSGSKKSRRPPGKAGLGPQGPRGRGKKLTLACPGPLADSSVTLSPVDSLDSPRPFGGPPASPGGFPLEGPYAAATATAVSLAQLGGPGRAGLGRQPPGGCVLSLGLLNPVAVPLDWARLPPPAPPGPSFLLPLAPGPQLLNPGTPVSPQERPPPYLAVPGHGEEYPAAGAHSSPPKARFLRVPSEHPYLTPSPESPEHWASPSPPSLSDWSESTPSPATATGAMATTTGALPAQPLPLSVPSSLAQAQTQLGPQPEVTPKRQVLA

Turning to `Cc1ccc(S[C@]2(C(=O)NC3CC3)CC(=O)N(Cc3ccccc3C(F)(F)F)[C@@H]2c2ccc(CO)cc2I)cc1`, the composite z-score in assay [1] was 1.38; in assay [2] it was 0.15; in assay [3], -0.0139; in [4] it was 0.152; in assay [5], -1.13; in [6], 0.37. The composite z-score was determined as 1.2 in assay [7]; 0.0584 in [9]; 0.219 in assay [10]; 0.279 in assay [11]; 1.1 in assay [15]; 0.244 in assay [17]. Moreover, the composite z-score was -0.536 in assay [18], -0.654 in assay [19] and -0.0899 in [20]. In addition, the z-score is -0.967 (inactive) in assay [8]; -1.31 (inactive) in assay [12]; -4.68 (inactive) in assay [13]; 2.34 (inactive) in [14]; -0.195 (inactive) in assay [16].

As for `CC(C)C[C@@H]1NC(=O)[C@@]23C(=O)N[C@@H](Cc4ccccc4)C2[C@H](C)[C@@]2(C)O[C@H]2C3/C=C/C/C=C\CNC(=O)[C@H](Cc2ccccc2)NC1=O` (stereo not given in full), the composite z-score in assay [1] is -0.215; in [2], -0.215; in assay [3], -0.101; in assay [4], -0.0045; in [5] it was 0.245; in [6] it was 0.974. Besides, the composite z-score in assay [7] is 0.897; in [9], 0.0017; in [10], 0.03; in [11], 0.911; in assay [15], 0.574; in assay [17], -0.202. In addition, the composite z-score in [18] is 0.404; in assay [19], 0.414; in assay [20] it was -0.0671. For the same compound, the z-score in assay [8] is 0.259 (inactive); in assay [12], -0.664 (inactive); in [13], -19.9 (active); in [14], -0.602 (inactive); in [16] it was 2.08 (inactive).

On to `CCCNC(=O)[C@@H]1c2ccccc2C(=O)N(Cc2cc(C(F)(F)F)cc(C(F)(F)F)c2)[C@H]1c1ccc(CO)cc1`, for which the composite z-score in assay [1] was 0.684; in [2] it was -0.27; in assay [3], 0.0064; in assay [4] it was 0.0859; in assay [5] it was 0.394; in [6], 0.519. Moreover, the composite z-score in [7] worked out at 1.2; in assay [9] it was 0.361; in [10], 0.0895; in assay [11] it was 1.09; in assay [15], 1.34; in assay [17], 0.0758. Also, the values for the composite z-score in assay [18], in assay [19] and in assay [20] were 0.261, 0.523 and -0.0255, respectively. Also, the z-score was -0.0626 (inactive) in assay [8]; 0.73 (inactive) in assay [12]; -1.69 (inactive) in assay [13]; -0.262 (inactive) in assay [14]; 0.315 (inactive) in assay [16].

Regarding `COC(=O)C1=CC(CCCO)=CC(C2CC2)N(Cc2cc3c(cc2Br)OCO3)C=C1C(=O)OC` (stereo not given), the composite z-score in assay [1] was 1.74; in assay [2], 2.08; in [3] it was -0.0656; in [4], -0.435; in assay [5] it was 0.728; in assay [6], 2.22. Also, the composite z-score in assay [7] was 1.3; in [9], 0.796; in [10], -0.0645; in [11] it was 1.54; in [15], 3; in assay [17], 0.392. The composite z-score in assay [18] was -0.705; in assay [19] it was 0.647; in assay [20], 0.0821. Moreover, the z-score in assay [8] was -0.0234 (inactive); in assay [12], -1.04 (inactive); in assay [13], -2.22 (inactive); in assay [14], -1.23 (inactive); in [16] it was -0.741 (inactive).

For the compound `CO[C@H]1O[C@H](CO)[C@@H](OC(=O)Nc2ccccc2)[C@H](OC(=O)Nc2ccc3c(c2)OCO3)[C@H]1OC(=O)Nc1ccc2c(c1)OCO2`, the composite z-score was found to be 0.381 in assay [1]; 0.45 in assay [2]; 0.128 in assay [3]; 0.7 in [4]; 1.29 in [5]; 1.61 in assay [6]. In addition, the composite z-score was 1.23 in [7]; 0.29 in assay [9]; -0.175 in assay [10]; 1.56 in assay [11]; 2.8 in assay [15]; 0.0789 in assay [17]. Further, the composite z-score in assay [18] is 0.128; in assay [19], 1.06; in [20], -0.0527. The z-score in assay [8] is 4.5 (inactive); in assay [12], 0.648 (inactive); in assay [13], 0.494 (inactive); in assay [14], 2.28 (inactive); in assay [16], 2.75 (inactive).
